Laboratory results reported in PubChem BioAssay AID1159580 (chemical genetic matrix, 2015).
Values joined by “and” are separate entries in the source; they are usually repeats but may differ in a detail not shown here. Equal entries are not always repeated. Out of some 5,500 compounds screened, about 2,000 (36%) were called active. Not shown: some 18% with an inconclusive outcome. Cut-off read from the data, not from the text of the source: active = normalized growth mostly below about 0.91 (no sharp cut-off); inconclusive = no clear call, values can overlap the other calls; inactive = mostly above about 0.92. The list shows a part of the results.

Assay: chemical genetic growth profiling, strain panel (AID 1159580);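 note: tested at 20 µM; growth read once vehicle control cultures reached saturation at 30 °C; 1 = growth at the plate median or of vehicle wells; lower values mean less growth of the strain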
Details: S. cerevisiae deletion strains, growth OD

Measured: normalized growth

CN(N=O)C(=O)N[C@@H]1[C@@H](O)[C@H](O)[C@@H](CO)O[C@@H]1O
inactive: locus YAL021C, strain ccr4, active compounds read low 1 | locus YAL026C, strain drs2, active compounds read low 0.991 | locus YAL030W, strain snc1, active compounds read low 0.988 | locus YBL061C, strain skt5, active compounds read low 1.01 | locus YBR009C, strain hhf1, active compounds read low 0.979 | locus YBR021W, strain FUR4, active compounds read low 1 | locus YBR023C, strain chs3, active compounds read low 0.999 | locus YBR171W, strain sec66, active compounds read low 1.01 | locus YBR229C, strain ROT2, active compounds read low 1 | locus YBR231C, strain swc5, active compounds read low 0.997 | locus YBR279W, strain paf1, active compounds read low 1.02 | locus YCL011C, strain gbp2, active compounds read low 1 | locus YCL016C, strain dcc1, active compounds read low 1.03 | locus YCL029C, strain bik1, active compounds read low 0.99 | locus YCL061C, strain MRC1, active compounds read low 1.02 | locus YCL069W, strain vba3, active compounds read low 0.974 | locus YCR088W, strain abp1, active compounds read low 0.973 | locus YDL005C, strain med2, active compounds read low 0.98 | locus YDL035C, strain GPR1, active compounds read low 1.03 | locus YDL040C, strain nat1, active compounds read low 0.999 | locus YDL074C, strain BRE1, active compounds read low 1.02 | locus YDL101C, strain DUN1, active compounds read low 1.01 | locus YDL134C, strain PPH21, active compounds read low 1.02 | locus YDL185W, strain tfp1, active compounds read low 1.02 | locus YDL192W, strain arf1, active compounds read low 1.01 | locus YDR001C, strain nth1, active compounds read low 0.978 | locus YDR069C, strain doa4, active compounds read low 0.986 | locus YDR101C, strain arx1, active compounds read low 0.979 | locus YDR137W, strain rgp1, active compounds read low 0.938 | locus YDR150W, strain NUM1, active compounds read low 1.01 | locus YDR159W, strain sac3, active compounds read low 0.945 | locus YDR162C, strain NBP2, active compounds read low 1.04 | locus YDR195W, strain ref2 0.988 | locus YDR297W, strain sur2, active compounds read low 0.998 | locus YDR318W, strain mcm21, active compounds read low 1.01 | locus YDR334W, strain swr1, active compounds read low 0.95 | locus YDR335W, strain msn5, active compounds read low 0.981 | locus YDR388W, active compounds read low 1.01 | locus YDR392W, strain spt3, active compounds read low 0.956 | locus YDR502C, strain sam2, active compounds read low 0.998 | locus YEL003W, strain gim4, active compounds read low 0.995 | locus YEL037C, strain rad23, active compounds read low 0.986 | locus YEL061C, strain CIN8 (second series), active compounds read low 0.971 | locus YEL061C, strain CIN8, active compounds read low 1.01 | locus YER015W, strain faa2, active compounds read low 1 | locus YER016W, strain bim1, active compounds read low 0.983 | locus YER110C, active compounds read low 1.01 | locus YER111C, strain swi4, active compounds read low 0.998 | locus YER155C, strain BEM2 (second series), active compounds read low 0.983 | locus YER155C, strain BEM2, active compounds read low 1 | locus YER167W, strain BCK2, active compounds read low 1.02 | locus YFR010W, strain ubp6, active compounds read low 0.954 | locus YGL078C, strain dbp3, active compounds read low 1 | locus YGL086W, strain mad1, active compounds read low 0.989 | locus YGL167C, strain pmr1, active compounds read low 0.993 | locus YGL173C, strain kem1, active compounds read low 1.01 | locus YGL227W, strain vid30, active compounds read low 1.01 | locus YGL240W, strain doc1, active compounds read low 0.985 | locus YGL248W, strain PDE1, active compounds read low 0.996 | locus YGL253W, strain hxk2, active compounds read low 0.982 | locus YGR078C, strain PAC10, active compounds read low 0.999 | locus YGR135W, strain pre9, active compounds read low 1.04 | locus YGR229C, strain SMI1, active compounds read low 1.01 | locus YGR252W, strain gcn5, active compounds read low 1.02 | locus YHR013C, strain ard1, active compounds read low 0.999 | locus YHR027C, strain rpn1, active compounds read low 0.99 | locus YHR030C, strain SLT2, active compounds read low 1 and 1.02 | locus YHR079C, strain IRE1 (second series), active compounds read low 1 | locus YHR079C, strain IRE1, active compounds read low 1.07 | locus YHR094C, strain hxt1, active compounds read low 1 | locus YHR129C, strain ARP1, active compounds read low 0.998 | locus YHR142W, strain chs7, active compounds read low 0.962 | locus YHR200W, strain rpn10, active compounds read low 1.01 | locus YIL066C, strain RNR3, active compounds read low 1.01 | locus YIL073C, strain SPO22, active compounds read low 1.14 | locus YIL125W, strain kgd1, active compounds read low 1 | locus YIR030C, strain dcg1, active compounds read low 1 | locus YJL092W, strain hpr5, active compounds read low 0.979 | locus YJL095W, strain BCK1 (second series), active compounds read low 1 | locus YJL095W, strain BCK1, active compounds read low 1.02 and 1 | locus YJL115W, strain asf1, active compounds read low 0.981 | locus YJL129C, strain trk1, active compounds read low 0.984 | locus YJL134W, strain LCB3, active compounds read low 1 | locus YJL154C, strain vps35, active compounds read low 0.998 | locus YJL164C, strain tpk1, active compounds read low 0.993 | locus YJL166W, strain qcr8, active compounds read low 1 | locus YJL168C, strain set2, active compounds read low 1.01
